Data: PubChem BioAssay (NCATS)
Results filed as inconclusive are left out. The call rests on the fitted dose curve; in most records, active means well fitted inhibition curve with a large enough effect; inconclusive means small, poorly fitted or top-dose-only effect; inactive means no such curve, though single readings can be large or run the other way.

Assay: Primary qHTS for small molecule stabilizers of the endoplasmic reticulum resident proteome: Secreted ER Calcium Modulated Protein (SERCaMP) assay (AID 1508630)
Conditions: SH-SY5Y GLuc-SERCaMP (Gaussia luciferase released on ER calcium loss) secretion, thapsigargin, luminescence; series mostly up to 38.4 µM; activity change, negative = inhibition: at the top concentration
Summary of the method: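 The SH-SY5Y reporter protocol was run at 3 concentrations up to 38.3 uM (primary) or 11 concentrations (follow-up): 16 h compound, 100 nM thapsigargin for 4 h, then extracellular luciferase luminescence.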
On the % scale 0 is the no-effect control and ±100 the full control effect.

Activity change, negative = inhibition, inactive:
CC1CCC2=C1C[C@H](C(C)(C)O)CC[C@@H]2C (some centres undefined) -3.16%
O=C(O)c1c(C(=O)O)c2ccccc2[nH]c1=O -23.7%
COc1ccc(/C=C2\NC(=O)[C@@H]3Cc4ccccc4CN3C2=O)cc1 1.26%
CC1=C(C(=O)O)N2C(=O)[C@@H](NC(=O)[C@H](N)C3=CCC=CC3)[C@@H]2SC1 1.97%
COc1cc(C)c(CC/C(C)=C/C=C/C(C)=O)c(C)c1C 19.8%
C[C@@H]1C(=O)CC2C(C)(C)CCC[C@]2(C)[C@@]1(O)CCc1ccoc1 (some centres undefined) 36.1%
C/C(N[C@@H]1CSCC1O)=C1/C(=O)CC2[C@@H]1C2(C)C (some centres undefined) -8.06%
c1cnc2c(-c3nccc4c3[nH]c3ccccc34)cccc2c1 12.7%
O=C(O)c1ccc(-c2ccc3cc(C45CC6CC(CC(C6)C4)C5)c(O)cc3c2)cc1 -16%
COc1cc2c(cc1OC)C1N(CC2)C(=O)CCC12C(=O)CCCC2=O (centres undefined) -9.54%
CC(C)=CCn1cnc2c1c(=O)n(C)c(=O)n2C -24.8%
C=C1CCC2[C@](C)(CO)[C@H](O)CC[C@@]2(C)[C@@H]1C/C=C1/C(=O)OC[C@H]1O (some centres undefined) 2.56%
COc1ccc2cnoc(=O)c2c1OC -17.3%
CC(=O)O[C@@H]1CC2C(C)(C)C(=O)C=C[C@]2(C)C2CC[C@]3(C)C(=CC[C@H]3C3CO[C@@H](C(C)(C)O)[C@H](O)C3)[C@@]21C (some centres undefined) 17.2%
C[C@H]1CC[C@@H]2N(C1)C[C@H]1[C@@H]3C[C@H]4[C@@H](C/C(=N\O)[C@H]5C[C@@H](O)CC[C@@]54C)[C@@H]3CC[C@H]1[C@]2(C)O -18.1%
COc1ccc(C2c3[nH]c4ccccc4c3CC3C(=O)N(CCc4ccc(OC)c(OC)c4)CC(=O)N32)cc1 (centres undefined) -28.8%
CC(=O)OC[C@@]12C(=O)[C@@H](O)[C@@H](C)[C@]3(C[C@@H](c4ccoc4)O[C@@H]3OC(C)=O)[C@H]1CCC[C@]21CO1 -3.64%
C[C@@]12CC(=O)C3=C(CCCC3=O)N1CCc1ccccc12 -8.78%
COc1cccc2c3c(c(C)nc12)CC(CO)O3 (centres undefined) -6.43%
O=C(O)C(O)C(O)(Cc1ccc(O)cc1)C(=O)O (centres undefined) -22.1%
CC1OCC23CC[C@@]4(C)CCC(C)(C)C[C@H]4[C@]2(C)CCC12C3CC[C@@]1(C)C2C(=O)CC(=O)[C@@H]1C (some centres undefined) -15.3%
C/C=C(\C)C(=O)O[C@H]1C[C@@]2(C)CCC(C(C)C)C2(O)CC[C@@]1(C)O (some centres undefined) 34.9%
COC(=O)/C(=C1/OC(=O)C(c2ccccc2)=C1O)c1ccccc1 14.6%
COc1c2c(nc3occc13)C(CC=C(C)C)(OC)C(=O)C=C2 (centres undefined) 19.4%
COc1ccc([C@H]2c3cc(OC)c(OC)cc3C[C@@H](C)[C@@H]2C)cc1OC -0.607%
Cc1cn(C2OC[C@@H](O)[C@@H]2CO)c(=O)[nH]c1=O (some centres undefined) -0.822%
COc1cc2c(cc1O)-c1ccccc1CN(C)C2 25.2%
COc1cc2c(cc1OC)C(c1ccccc1)=NCC2 20.2%
Cn1c2c(c(=O)c3ccccc31)C[C@@H](O)C(C)(C)O2 -24.4%
C=C[C@@H](C1=CC(=O)C(OC)=C(OC)C1=O)c1ccccc1 123%
COc1ccc2c(c1OC)C(=O)N1c3ccccc3C(=O)OC21 (centres undefined) -12.1%
COc1ccccc1Oc1coc2cc(O)ccc2c1=O 19.9%
COc1c2ccoc2nc2c(OC)c(O[C@@H]3O[C@H](C)[C@@H](O)[C@@H](O)[C@H]3O)ccc12 -5.76%
CC1NC(C(=O)O)Cc2c1[nH]c1ccccc21 (centres undefined) 6.01%
CN1CCN(c2ccc(Nc3c4ccccc4nc4ccccc34)cc2)CC1 293%
C[C@@H]1CCC2C(C)(C)C3CC21CC[C@@]3(C)O (some centres undefined) -18.2%
Cc1cc(O)c2c(c1O)C(=O)C(O)=C(O)C2=O -18%
COc1cccc2c(=O)c3ccoc3n(C)c12 17.8%
COc1ccc(/C=C/C(=O)/C=C/c2ccc(OC)cc2OC)c(OC)c1 73.2%
